# In PubChem BioAssay (NCI):
# About 79,000 compounds went through this panel and 15% of them were active in at least one assay; those are over-represented in the sample as a whole. Unmarked numbers belong to inactive results. The source made the active and inactive calls. Rule as the data show it: active = growth inhibition above about 70%; inactive = the rest.
# Assay: NCI Yeast Anticancer Drug Screen. Data for the cln2 rad14 strain (AID 165);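 also: 0% = growth equal to vehicle treated cultures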
# Conditions: S. cerevisiae cln2 rad14 strain, at 50.0 µM, active compounds read high
# Outline: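 The screen exposed genetically defined yeast (cln2 rad14) to test compounds and scored growth inhibition relative to vehicle-treated controls.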
row,Structure (SMILES),growth inhibition
1,COc1ccc(N=Cc2cc(Br)cc(Br)c2O)cc1.COc1ccc(N=Cc2cc(Br)cc(Br)c2O)cc1.[Co],52.7%
2,O=C(/C=C/C(=O)N1CCCC1)N1CCCC1,-1.35%
3,O=S(c1ccccc1)c1c(Cl)c(Cl)nc(Cl)c1Cl (configuration not stated),99.6% (active)
4,CSc1nc(N)c2cnn(C3OC(CO)C(O)C3O)c2n1 (configuration not stated),6.8%
5,COc1cccc(C=O)c1O,-23.5%
6,Cn1c(=O)c2c(ncn2CCCCOc2ccc3c(c2)[n+]([O-])nc(N)[n+]3[O-])n(C)c1=O,69%
7,Cn1ncc2c(Nc3cccc(Cl)c3)nc(Nc3cccc(Cl)c3)nc21,95.4% (active)
8,Cc1cc(C)n2nc(N)c(C#N)c2c1C#N,11.7%
9,COc1ccc(C2c3cc4c(cc3OC(O)C2C)OCO4)cc1 (configuration not stated),95.3% (active)
10,Nc1ccccc1[S][Sn]([c]1ccccc1)([c]1ccccc1)[c]1ccccc1,98% (active)
11,Cn1c(Sc2ccc(-c3cccnc3)n2C)ccc1-c1cccnc1,98.1% (active)
12,Nc1nnc(-c2cc(=O)c3cc(Cl)ccc3o2)s1,10.7%
13,COc1ccc(CNc2nc3cc(C(F)(F)F)ccc3nc2C)cc1OC,92.7% (active)
14,CC(=O)OCC1CC2OC2CC1C (configuration not stated),68.1%
15,CCCCN(CCCC)CC(O)c1cc(-c2ccc(Cl)cc2)nc2cc(C)ccc12 (configuration not stated),96.2% (active)
16,NC(=S)n1nc(-c2ccccc2)c(N=Nc2ccccc2Cl)c1-c1ccccc1,73.9% (active)
17,CCCCCCCCCCCCN(CCO)CCO,73.8% (active)
